Source: PubChem BioAssay (NCI)
This is part of a sample that, as a whole, favours compounds with a hit. Of some 79,000 tested, about 15% had one in any assay. Values without a mark were called inactive. The source made the active and inactive calls. No stated cut-off is given here; in the data, active means growth inhibition above about 70%; inactive means the rest.

Columns and labels:
[1] = NCI Yeast Anticancer Drug Screen. Data for the rad50 strain (AID 155);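 further: 0% = growth of vehicle-only cultures of the same strain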; settings: S. cerevisiae rad50 strain growth inhibition; at 50.0 µM; stronger effect = higher value
Procedure, shortened: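 Readout: growth inhibition relative to vehicle-treated cultures. Compound exposure was carried out in a genetically defined yeast strain deficient in DNA damage repair.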

[2] = NCI Yeast Anticancer Drug Screen. Data for the mec2-1 strain (AID 157); settings: S. cerevisiae mec2-1 strain, at 50.0 µM, stronger effect = higher value
Procedure, shortened: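 Compounds were applied to mec2-1 yeast cells. Their growth was then compared with that of vehicle-treated cultures to give growth inhibition.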

[3] = NCI Yeast Anticancer Drug Screen. Data for the sgs1 mgt1 strain (AID 161);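 further: 0% = growth of cultures given vehicle only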; settings: S. cerevisiae sgs1 mgt1 strain, at 50.0 µM, stronger effect = higher value
Procedure, shortened: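 Percent growth inhibition was derived by comparing compound-exposed mutant yeast with vehicle-exposed cultures. The strain carries alterations in DNA damage repair.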

[4] = NCI Yeast Anticancer Drug Screen. Data for the cln2 rad14 strain (AID 165);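 further: 0% = growth equal to vehicle treated cultures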; settings: S. cerevisiae cln2 rad14 strain, at 50.0 µM, stronger effect = higher value
Procedure, shortened: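 Strain: cln2 rad14 yeast, altered in cell cycle control and DNA damage repair. Read-out: growth inhibition vs vehicle.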

[5] = NCI Yeast Anticancer Drug Screen. Data for the bub3 strain (AID 167); settings: S. cerevisiae bub3 mutant strain, at 50.0 µM, stronger effect = higher value
Procedure, shortened: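 Readout: yeast growth inhibition, expressed relative to vehicle-only wells. The test organism is a mutant strain from a panel with lesions in DNA repair or checkpoint genes.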

[6] = NCI Yeast Anticancer Drug Screen. Data for the mlh1 rad18 strain (AID 175); settings: S. cerevisiae mlh1 rad18 strain growth inhibition; at 50.0 µM; stronger effect = higher value
Procedure, shortened: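 A repair-deficient yeast strain is exposed to test compound, and growth is scored relative to vehicle-treated controls.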

Row | Compound | growth inhibition [1] | growth inhibition [2] | growth inhibition [3] | growth inhibition [4] | growth inhibition [5] | growth inhibition [6]
1 | COC(=O)C(=O)C(C(=O)C(=O)Nc1ccccc1[N+](=O)[O-])c1nc2ccc([N+](=O)[O-])cc2[nH]c1=O (stereo not drawn) | 17.8% | 15.2% | 5% | 26.6% | 27.8% | 20.7%
2 | O=C(O)c1cscc1Cc1ccccc1 | 0.9% | -2.25% | -1.7% | -21.1% | -20.8% | 5.45%
3 | O=P1(C(c2ccccc2)c2ccccc2)OC2CC(Cl)CC(C2)O1 (stereo not drawn) | 4.9% | -1.85% | -6.9% | -46.8% | 0.25% | -11.9%
4 | NNC(=O)Cc1ccc2ccccc2c1 | 12.3% | -32.1% | 4.45% | -7.05% | 4.6% | 12%
5 | CC1(C)N=C(N)N=C(N)N1c1cccc(OCCCOc2ccc([N+](=O)[O-])cc2)c1 | -31.9% | -23.6% | -17.1% | -44.9% | -7.8% | -26.4%
6 | C=C(CC[C@@H](C)[C@H]1CC[C@@]2(C)C3=C(CC[C@]12C)[C@@]1(C)CC[C@H](O)[C@@H](C)C1CC3)C(C)C (stereo partly drawn) | 10.4% | 2.8% | 45.2% | 37.8% | 14.6% | 71.5% (active)
7 | NC(=O)C(=O)NNC(=O)Nc1ccc(Cl)cc1 | 16.8% | 12.3% | 7.8% | -13.3% | 1.75% | 20.8%
8 | CSc1n[n+](-c2ccccc2)cs1 | 6.3% | 6.15% | 4.4% | 6.9% | 21.7% | -3.35%
9 | CC(Cl)(CCl)C(=O)NCNC(=O)C(C)(Cl)CCl (stereo not drawn) | 51.5% | 3.8% | 8.2% | -19.1% | 15.8% | 28.2%
10 | N#CC1=C(N)NC(=O)C(C(N)=O)C1c1ccccc1Cl (stereo not drawn) | -16.6% | -13.4% | -12.1% | -11.3% | -11.4% | -12.8%
11 | CN(C)CCN1N=Nc2cccc3cccc1c23 | 43.3% | 18.2% | 10.9% | 19.2% | 30.6% | 39.4%
12 | O=C1NCC(c2ccccc2)(C2CC2)O1 (stereo not drawn) | 7.85% | 6.65% | -13.3% | -44.6% | 5.1% | -27.1%
13 | COc1nc(NC2OC(CO)C(O)C(O)C2O)c(C=O)c(=O)n1C (stereo not drawn) | 2.45% | -6.55% | -16.1% | 9.9% | -7.3% | -7.4%
14 | Cc1cc(Cl)ccc1Nc1nc2c(s1)C(=O)c1ccccc1C2=O | 90.8% (active) | 84.9% (active) | 85.6% (active) | 86.5% (active) | 87.6% (active) | 91.4% (active)
15 | COC(=O)/C(C#N)=C1\CCC(OC)N1 (stereo not drawn) | -4.25% | 6.95% | -21.2% | 3.7% | -13.1% | -24.9%
16 | O=c1cc(-c2ccccc2)[nH]c2nccn12 | -55% | -27.1% | -53.1% | -57.5% | 5.85% | -58.7%
17 | O=c1[nH]c(=O)n(C2CC(O)C(CO)O2)cc1OCC1CCCCC1 (stereo not drawn) | -33.9% | -4.8% | -13.3% | 1.85% | -14.4% | -19.9%
18 | CCOC(=O)/C(F)=C/c1cccc(C#N)c1 | 41.6% | -3.35% | 8.1% | 24.7% | 30.7% | 23.9%
